RecA intein inh – Mtb RecA intein splicing inhibition. P9WHJ3. cell-free RecA intein splicing, fluorescence. inhibition, % (test concentration not listed). 290,000 tested, 0.75% active. AID 2221; in the data active means inhibition above about 30%
Target sequence (P9WHJ3 whole entry, looked up): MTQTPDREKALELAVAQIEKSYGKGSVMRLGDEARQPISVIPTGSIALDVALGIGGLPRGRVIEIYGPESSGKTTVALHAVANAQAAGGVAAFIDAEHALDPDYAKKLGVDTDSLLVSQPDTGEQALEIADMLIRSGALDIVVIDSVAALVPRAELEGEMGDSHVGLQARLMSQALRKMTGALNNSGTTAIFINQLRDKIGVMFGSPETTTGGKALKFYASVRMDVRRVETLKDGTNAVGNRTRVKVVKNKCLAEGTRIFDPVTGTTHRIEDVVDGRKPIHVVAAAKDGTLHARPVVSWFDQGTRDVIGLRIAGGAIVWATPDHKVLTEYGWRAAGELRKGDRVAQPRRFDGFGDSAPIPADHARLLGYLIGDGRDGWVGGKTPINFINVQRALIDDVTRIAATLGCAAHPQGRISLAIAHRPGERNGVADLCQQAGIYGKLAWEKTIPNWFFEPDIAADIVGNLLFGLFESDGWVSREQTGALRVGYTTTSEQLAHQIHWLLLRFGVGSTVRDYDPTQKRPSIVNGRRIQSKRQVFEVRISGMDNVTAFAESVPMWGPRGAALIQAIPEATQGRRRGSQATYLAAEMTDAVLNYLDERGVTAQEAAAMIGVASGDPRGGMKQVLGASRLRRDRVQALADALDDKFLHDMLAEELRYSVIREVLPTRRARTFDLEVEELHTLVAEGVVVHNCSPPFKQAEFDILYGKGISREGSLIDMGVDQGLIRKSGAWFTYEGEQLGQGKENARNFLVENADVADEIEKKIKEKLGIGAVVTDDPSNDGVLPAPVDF
MazEF act – increases E. coli MazEF RNase cleavage of RNA; activation, % at 20 µM; FAM/BHQ RNA-DNA oligo cleavage fluorescence, 5 h; 350,000 tested, 0.32% active; P0AE70; AID 504720; in the data active means activation above about 50%
Mtb bLac sens – beta-lactam sensitization of Mtb H37Rv; inhibition, % at 25 µM; 330,000 tested, 0.27% active; M. tuberculosis H37Rv growth with meropenem, percent inhibition; AID 434955; call rule not given here;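 further: growth measured after seven days incubation then overnight dye step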
Rv3671c inh – Rv3671c (M. tuberculosis) protease inhibition; P9WHR9; inhibition, % at 5.96 µM; 320,000 tested, 0.048% active; in the data active means inhibition above about 38%;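 further: extracellular domain of Rv3671c used as enzyme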
TcdB GH inh – inhibitors of Clostridioides difficile toxin B glycohydrolase | TcdB glycohydrolase enzymatic assay, plate reader | inhibition, % at 9.99 µM | P18177 | AID 652162 | 350,000 tested, 0.24% active; in the data active means inhibition above about 10%
Mtb UGM inh – Mtb UDP-galactopyranose mutase inhibition. purified UGM, fluorescence polarization probe displacement. inhibition, % at 10 µM. 320,000 tested, 0.06% active. AID 504406; in the data active means inhibition above about 10%, passing the limit was not always enough
Each line names hits and unclear results; the compound was inactive in the other large screens. Sampled rows, rich in hits. Any-hit rate of the full collection: about 0.97%.

CCn1cc(C=C2C(=O)c3ccccc3C2=O)c2ccccc21	MazEF act active (no result: Mtb bLac sens, Rv3671c inh, TcdB GH inh, Mtb UGM inh)
O=c1c(C(c2ccccc2)c2c(O)sc3ccccc3c2=O)c(O)sc2ccccc12	RecA intein inh 28.7 (no result: TcdB GH inh)
C/C(=N\NC(N)=S)c1ccc2c(c1)OCCO2	TcdB GH inh 12
CC(OC(=O)C1=COCCO1)C(=O)NC1CCCCC1 (configuration not stated)	none (no result: RecA intein inh, Mtb bLac sens, Rv3671c inh, Mtb UGM inh)
CCN(C[C@H]1N[C@H](CO)[C@H]1c1ccccc1)C(=O)c1ccncc1	none (no result: RecA intein inh, MazEF act, Mtb bLac sens, Rv3671c inh, Mtb UGM inh)
Oc1ccc(Nc2nc(Cl)nc(NCc3ccco3)n2)cc1	TcdB GH inh 12.9
C=CCN1C(=O)/C(=C2/Sc3ccccc3N2CC)SC1=S	MazEF act 161.8
COc1cc(NC(=O)Cn2cnc3sc(C)c(S(=O)(=O)N4CCN(C)CC4)c3c2=O)cc(OC)c1OC	none (no result: MazEF act, TcdB GH inh)
O=S(=O)(Nc1ccc(-c2csc(-c3ccccc3)n2)cc1)c1ccc(F)cc1	none (no result: TcdB GH inh)
N#CC1=C(N)Oc2n[nH]c(-c3cccnc3)c2C1c1cc(F)ccc1F (configuration not stated)	none
Nc1ccc(Oc2ncccn2)cc1	RecA intein inh 51.3
COc1ccc(NC(=O)N(C)C[C@@H]2OCCCC[C@H](C)Oc3ccc(NC(=O)C4CCCCC4)cc3C(=O)N([C@H](C)CO)C[C@@H]2C)cc1	none (no result: RecA intein inh, MazEF act, Mtb bLac sens, Rv3671c inh, Mtb UGM inh)
CCC(=O)c1cn(CC(=O)Nc2cccc(C)c2C)c2ccccc12	TcdB GH inh 14 (no result: RecA intein inh)
COC(=O)c1c(/N=C/N(C)C)sc2c1CCN(c1ncc(C(F)(F)F)cc1Cl)C2	MazEF act 51 (no result: TcdB GH inh)
O=c1cc(-c2ccccc2)oc2cc(O)c(O)c(O)c12	none (no result: RecA intein inh, Mtb UGM inh)
C[C@H](CO)N1C[C@H](C)[C@H](CN(C)Cc2ccc3c(c2)OCO3)OCc2cn(nn2)CCCC1=O	none (no result: RecA intein inh, MazEF act, Mtb bLac sens, Rv3671c inh, Mtb UGM inh)
Cc1noc(C)c1S(=O)(=O)Nc1ccc2c(c1)C(=O)N([C@@H](C)CO)C[C@@H](C)[C@@H](CN(C)S(=O)(=O)c1cn(C)cn1)OCCCC[C@@H](C)O2	none (no result: RecA intein inh, MazEF act, Mtb bLac sens, Rv3671c inh, Mtb UGM inh)
C[C@H]1CN([C@@H](C)CO)C(=O)c2cc(N(C)C)ccc2O[C@@H]1CN(C)S(=O)(=O)c1ccccc1	none (no result: RecA intein inh, MazEF act, Mtb bLac sens, Rv3671c inh, Mtb UGM inh)
O=C(C[C@H]1CC[C@H](NC(=O)C2CCC2)[C@@H](CO)O1)NCc1ccccc1Cl	none (no result: RecA intein inh, MazEF act, Mtb bLac sens, Rv3671c inh, Mtb UGM inh)
Cc1ccc2nc3sc(C(=O)Nc4c(C)[nH]c(=O)[nH]c4=O)c(N)c3cc2c1	none (no result: TcdB GH inh)
CN(C(=O)COC(=O)c1ccc([N+](=O)[O-])cc1N)c1ccccc1	MazEF act 69.8
O=C(Nc1ccc2c(c1)OCO2)N[C@H]1CC[C@H](CCNC(=O)C2CCCCC2)O[C@H]1CO	none (no result: RecA intein inh, MazEF act, Mtb bLac sens, Rv3671c inh, Mtb UGM inh)
CC(OC(=O)C1=COCCO1)C(=O)c1ccc(Br)cc1 (configuration not stated)	TcdB GH inh 13.8 (no result: RecA intein inh)
CC1=NN(c2ccccc2)C(=O)C1=Cc1ccccc1	none (no result: RecA intein inh, Mtb bLac sens, Rv3671c inh, Mtb UGM inh)
COCC#Cc1cnc2c(c1)C(=O)N([C@H](C)CO)C[C@@H](C)[C@H](CN(C)C(C)=O)O2	none (no result: RecA intein inh, MazEF act, Mtb bLac sens, Rv3671c inh, Mtb UGM inh)
COc1cccc(S(=O)(=O)Nc2ccc3c(c2)[C@@H]2C[C@H](CC(=O)NCC(F)(F)F)O[C@H](CO)[C@@H]2O3)c1	none (no result: RecA intein inh, MazEF act, Mtb bLac sens, Rv3671c inh, Mtb UGM inh)
NC1=NC[C@H](Cc2ccc(O)cc2)N1CCc1cc(C(F)(F)F)cc(C(F)(F)F)c1	TcdB GH inh 11
CC1C(=O)C(C)C(c2cc(Cl)ccc2O)NC1c1cc(Cl)ccc1O (configuration not stated)	RecA intein inh 49.8
CNc1nc(C23CC4CC(CC(C4)C2)C3)cs1	TcdB GH inh 12
C/C(=N\NC(=O)c1ccncc1)c1cc2ccccc2o1	none
NC1=NC[C@@H](CC2CCCCC2)N1CCc1cc(C(F)(F)F)cc(C(F)(F)F)c1	none (no result: RecA intein inh, TcdB GH inh)
CCCN(C(=O)CN1C(=O)NC2(CCCCCC2)C1=O)C1CCS(=O)(=O)C1 (configuration not stated)	none (no result: TcdB GH inh)
CCN1C(=O)/C(=C2\C=Cc3ccccc3N2CC)OC1=S	MazEF act 234.6
Brc1ccc(Cn2c(-c3ccc(Br)o3)nc3ccccc32)o1	RecA intein inh 30.4 (no result: Mtb bLac sens, Rv3671c inh, TcdB GH inh, Mtb UGM inh)
Cc1ccc(NC(=O)OC(C)N2CCCCC2)cc1NC(=O)OC(C)N1CCCCC1 (configuration not stated)	TcdB GH inh 11 (no result: RecA intein inh, Mtb bLac sens, Rv3671c inh, Mtb UGM inh)
CCS(=O)(=O)C1=NN2C(=N)/C(=C\c3ccc(OC(=O)c4ccco4)c(Br)c3)C(=O)N=C2S1	none (no result: MazEF act, TcdB GH inh)
CN(CC(=O)Nc1ccc(F)cc1)C(=O)COC(=O)CNC(=O)c1sc2ccccc2c1Cl	MazEF act 70 (no result: RecA intein inh)
CC(Sc1nc2ccccc2n1C)C(=O)Nc1ccc(N2CCOCC2)cc1 (configuration not stated)	TcdB GH inh 12.9
